According to ChEMBL document CHEMBL1961873, “Compounds: GSK PKIS; Assays: Nanosyn kinase panel” (2012):

target: Tyrosine-protein kinase JAK2 (Homo sapiens) (UniProt O60674); conditions: at 1 µM;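 also: mean JAK2 inhibition from the GSK PKIS screen, compounds tested at 1 µM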
Sequence (O60674 whole entry): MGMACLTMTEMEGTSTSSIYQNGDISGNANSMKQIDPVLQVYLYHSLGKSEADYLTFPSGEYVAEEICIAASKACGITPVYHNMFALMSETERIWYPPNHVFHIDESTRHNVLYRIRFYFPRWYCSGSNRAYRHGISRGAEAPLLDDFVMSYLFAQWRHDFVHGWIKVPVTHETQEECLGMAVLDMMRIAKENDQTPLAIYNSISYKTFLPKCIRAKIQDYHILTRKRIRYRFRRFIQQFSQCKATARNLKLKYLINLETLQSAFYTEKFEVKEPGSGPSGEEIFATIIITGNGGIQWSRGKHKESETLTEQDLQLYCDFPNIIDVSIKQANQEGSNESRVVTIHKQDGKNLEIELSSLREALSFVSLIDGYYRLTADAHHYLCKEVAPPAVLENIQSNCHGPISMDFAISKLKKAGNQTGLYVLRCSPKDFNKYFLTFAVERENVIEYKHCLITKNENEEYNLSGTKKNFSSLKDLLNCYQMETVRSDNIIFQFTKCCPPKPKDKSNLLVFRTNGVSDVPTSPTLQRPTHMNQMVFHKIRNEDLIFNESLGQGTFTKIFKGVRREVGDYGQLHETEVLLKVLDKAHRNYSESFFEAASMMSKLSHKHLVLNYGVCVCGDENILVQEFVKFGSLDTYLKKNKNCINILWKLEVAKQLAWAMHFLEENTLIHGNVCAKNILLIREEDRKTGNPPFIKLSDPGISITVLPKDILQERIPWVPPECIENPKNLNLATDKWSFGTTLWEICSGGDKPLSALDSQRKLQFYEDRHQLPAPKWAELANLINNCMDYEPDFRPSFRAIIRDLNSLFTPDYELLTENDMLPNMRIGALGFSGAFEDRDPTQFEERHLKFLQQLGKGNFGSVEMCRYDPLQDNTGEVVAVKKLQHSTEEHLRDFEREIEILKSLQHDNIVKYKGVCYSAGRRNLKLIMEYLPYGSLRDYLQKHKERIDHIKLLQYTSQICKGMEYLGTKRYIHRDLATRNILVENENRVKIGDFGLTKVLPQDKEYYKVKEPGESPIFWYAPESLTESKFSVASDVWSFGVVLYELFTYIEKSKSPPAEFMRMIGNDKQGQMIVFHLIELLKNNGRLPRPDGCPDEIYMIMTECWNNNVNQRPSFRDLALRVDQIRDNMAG

Row | Compound | inhibition [%]
1 | N#Cc1c(NC(=O)c2cccc3ccccc23)sc2c1CCCC2 | 1.85
2 | COc1cc(C=NNc2ncnc3c2cnn3-c2ccccc2)ccc1O | 8.82
3 | CC(C)=Cc1cccc2c1/C(=N/Nc1ccc(S(N)(=O)=O)cc1)C(=O)N2 | 34.2
4 | Cc1ccc(NC(=O)c2ccnc(N3CCCC3)c2)cc1-c1ccc(C(=O)NCC2CC2)cc1 | 2.33
5 | Nc1nc(-c2ccc3c(c2)C(=Cc2cc(Br)c(O)c(Br)c2)C(=O)N3)cs1 | -1.87
6 | CS(=O)(=O)CCNCc1ccc(-c2ccc3ncnc(Nc4ccc(OCc5cccc(F)c5)c(C(F)(F)F)c4)c3c2)o1 | 1.17
7 | COc1ccc(-c2coc3ncnc(N)c23)cc1 | 2.08
8 | CCCN1CCC=C(c2ccc(Nc3nc(Nc4ccccc4C(N)=O)c4cc[nH]c4n3)c(C)c2)C1 | 2.74
9 | O=C1NC(=O)C(c2cccc(Cl)c2)=C1Nc1ccc(O)c(Cl)c1 | 2.24
10 | COc1cc2ncn(-c3cc(O[C@H](C)c4ccccc4Cl)c(C(N)=O)s3)c2cc1OC | 6.6
11 | CC1=C(C(=O)Nc2ccc3[nH]ncc3c2)C(c2ccc3ccccc3c2)CC(=O)N1 (stereo unspecified) | 25.8
12 | O=C1NC(=O)C(c2ccc(Cl)cc2)=C1Nc1ccc(Cl)c(C(=O)O)c1 | -0.22
13 | c1cnn2ncc(-c3ccnc(Nc4ccc5c(c4)OCCO5)n3)c2c1 | 20.6
14 | COc1cc2ncn(-c3cc(O[C@@H](C)c4ccccc4Cl)c(C(N)=O)s3)c2cc1OC | 1.08
15 | CCn1c(-c2nonc2N)nc2c(C#CC(C)(C)O)nc(CN3CCCC3)cc21 | -0.34
16 | CCn1c(-c2nonc2N)nc2ccncc21 | 0.91
17 | CNC(=O)c1cncc(/C=C/c2c(Cl)cccc2Cl)c1 | 2.6

Row | Compound | inhibition [%]
18 | Cc1nnc(-c2ccc(C)c(-c3ccc(C(=O)Nc4cccc(C#N)c4)cc3)c2)o1 | -0.34
19 | CN(C)c1cc2c(Nc3ccc4nc(Cc5ccccc5)[nH]c4c3)ncnc2cn1 | 1.44
20 | Cc1cccc(-c2n[nH]cc2-c2ccc3ncccc3n2)n1 | -0.14
21 | CS(=O)(=O)CCN(CC#N)Cc1ccc(-c2ccc3ncnc(Nc4ccc(OCc5cccc(F)c5)c(Cl)c4)c3c2)o1 | 1.26
22 | CCn1c(-c2nonc2N)nc2c(C#CC(C)(C)O)nc(OC[C@@H](N)c3ccccc3)cc21 | 6.32
23 | CC(=O)Nc1cccc(C#Cc2cncnc2Nc2ccc(OCc3cccc(F)c3)c(Cl)c2)n1 | -0.27
24 | CC1=C(C(=O)Nc2ccc3[nH]ncc3c2)C(c2ccc(Cl)c(Cl)c2)CC(=O)N1 (stereo unspecified) | 23.5
25 | O=C1Nc2ccc(C(=O)c3ccco3)cc2C1=Cc1cc(Cl)c(O)c(Cl)c1 | 6
26 | CS(=O)(=O)Nc1ccc(N/C=C2\C(=O)Nc3ccccc32)cc1 | 1.03
27 | COc1cc2ncn(-c3cc(OCc4ccccc4Cl)c(C(N)=O)s3)c2cc1OC | 0.34
28 | Fc1cccc(COc2ccc(Nc3ncnc4sc(-c5cccs5)cc34)cc2Cl)c1 | 0.58
29 | [O-][S+]1CCN(Cc2ccc(-c3ccc4ncnc(Nc5ccc(OCc6ccccc6)c(F)c5)c4c3)o2)CC1 | 0.64
30 | Cc1ccc(C(=O)NC2CCCCC2)cc1-c1ccc(C(=O)NCC2CC2)cc1 | 4.08
31 | Cc1nn(C)c2cc(N(C)c3ccnc(Nc4cccc(S(N)(=O)=O)c4)n3)ccc12 | 59.5
32 | CCN1CCC(CC(=O)Nc2n[nH]c3nc(-c4cccs4)c(Br)cc23)CC1 | -2.38
33 | COc1ccc(-c2nn3ncccc3c2-c2ccnc(Nc3ccc(Cl)c(C(F)(F)F)c3)n2)cc1 | -0.98

target: T1, Tyrosine-protein kinase JAK3 (Homo sapiens) (UniProt P52333); conditions: at 0.1 µM;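 also: values reported are mean percent inhibition of JAK3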
T1 sequence (whole entry): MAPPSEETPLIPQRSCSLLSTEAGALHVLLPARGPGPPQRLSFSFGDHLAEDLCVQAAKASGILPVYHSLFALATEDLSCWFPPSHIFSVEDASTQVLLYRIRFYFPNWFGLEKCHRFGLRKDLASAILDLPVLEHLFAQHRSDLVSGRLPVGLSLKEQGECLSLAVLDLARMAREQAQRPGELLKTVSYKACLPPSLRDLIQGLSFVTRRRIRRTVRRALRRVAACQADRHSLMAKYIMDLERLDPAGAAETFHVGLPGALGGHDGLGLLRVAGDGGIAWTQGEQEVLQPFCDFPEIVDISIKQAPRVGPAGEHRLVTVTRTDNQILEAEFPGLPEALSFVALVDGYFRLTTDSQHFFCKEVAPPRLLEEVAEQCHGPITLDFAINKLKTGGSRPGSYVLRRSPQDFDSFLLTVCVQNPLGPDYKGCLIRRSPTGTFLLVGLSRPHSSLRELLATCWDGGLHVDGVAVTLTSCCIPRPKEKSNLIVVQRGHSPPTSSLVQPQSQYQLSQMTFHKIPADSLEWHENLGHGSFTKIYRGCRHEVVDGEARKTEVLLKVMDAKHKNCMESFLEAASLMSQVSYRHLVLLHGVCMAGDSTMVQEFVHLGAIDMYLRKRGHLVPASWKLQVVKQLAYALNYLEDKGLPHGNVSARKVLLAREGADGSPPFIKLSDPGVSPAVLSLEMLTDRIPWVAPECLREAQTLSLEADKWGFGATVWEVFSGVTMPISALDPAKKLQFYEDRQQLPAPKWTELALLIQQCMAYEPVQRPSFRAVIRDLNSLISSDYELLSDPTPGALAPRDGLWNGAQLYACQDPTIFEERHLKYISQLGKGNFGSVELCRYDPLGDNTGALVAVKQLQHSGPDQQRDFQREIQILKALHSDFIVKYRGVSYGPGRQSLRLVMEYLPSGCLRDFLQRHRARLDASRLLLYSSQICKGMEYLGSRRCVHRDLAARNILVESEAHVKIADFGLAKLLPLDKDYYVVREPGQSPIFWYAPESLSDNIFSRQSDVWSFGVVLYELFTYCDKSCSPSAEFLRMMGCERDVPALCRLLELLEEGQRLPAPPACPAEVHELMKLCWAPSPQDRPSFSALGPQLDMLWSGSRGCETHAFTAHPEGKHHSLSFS

Row | Compound | inhibition [%]
34 | N#Cc1c(NC(=O)c2cccc3ccccc23)sc2c1CCCC2 | -0.84
35 | COc1cc(C=NNc2ncnc3c2cnn3-c2ccccc2)ccc1O | -0.33
36 | CC(C)=Cc1cccc2c1/C(=N/Nc1ccc(S(N)(=O)=O)cc1)C(=O)N2 | 5.65
37 | Cc1ccc(NC(=O)c2ccnc(N3CCCC3)c2)cc1-c1ccc(C(=O)NCC2CC2)cc1 | -2.85
38 | Nc1nc(-c2ccc3c(c2)C(=Cc2cc(Br)c(O)c(Br)c2)C(=O)N3)cs1 | 1.19
39 | CS(=O)(=O)CCNCc1ccc(-c2ccc3ncnc(Nc4ccc(OCc5cccc(F)c5)c(C(F)(F)F)c4)c3c2)o1 | -0.58
40 | COc1ccc(-c2coc3ncnc(N)c23)cc1 | -1.56
41 | CCCN1CCC=C(c2ccc(Nc3nc(Nc4ccccc4C(N)=O)c4cc[nH]c4n3)c(C)c2)C1 | -1.04
42 | O=C1NC(=O)C(c2cccc(Cl)c2)=C1Nc1ccc(O)c(Cl)c1 | 3.49
43 | COc1cc2ncn(-c3cc(O[C@H](C)c4ccccc4Cl)c(C(N)=O)s3)c2cc1OC | 0.32
44 | CC1=C(C(=O)Nc2ccc3[nH]ncc3c2)C(c2ccc3ccccc3c2)CC(=O)N1 (stereo unspecified) | 0.88
45 | O=C1NC(=O)C(c2ccc(Cl)cc2)=C1Nc1ccc(Cl)c(C(=O)O)c1 | 0.01
46 | c1cnn2ncc(-c3ccnc(Nc4ccc5c(c4)OCCO5)n3)c2c1 | 1.94
47 | COc1cc2ncn(-c3cc(O[C@@H](C)c4ccccc4Cl)c(C(N)=O)s3)c2cc1OC | -3.05
48 | CCn1c(-c2nonc2N)nc2c(C#CC(C)(C)O)nc(CN3CCCC3)cc21 | 0.46
49 | CCn1c(-c2nonc2N)nc2ccncc21 | -1.14
50 | CNC(=O)c1cncc(/C=C/c2c(Cl)cccc2Cl)c1 | -4.61

Row | Compound | inhibition [%]
51 | Cc1nnc(-c2ccc(C)c(-c3ccc(C(=O)Nc4cccc(C#N)c4)cc3)c2)o1 | -1.17
52 | CN(C)c1cc2c(Nc3ccc4nc(Cc5ccccc5)[nH]c4c3)ncnc2cn1 | -1.29
53 | Cc1cccc(-c2n[nH]cc2-c2ccc3ncccc3n2)n1 | 0.65
54 | CS(=O)(=O)CCN(CC#N)Cc1ccc(-c2ccc3ncnc(Nc4ccc(OCc5cccc(F)c5)c(Cl)c4)c3c2)o1 | -5.68
55 | CCn1c(-c2nonc2N)nc2c(C#CC(C)(C)O)nc(OC[C@@H](N)c3ccccc3)cc21 | 1.24
56 | CC(=O)Nc1cccc(C#Cc2cncnc2Nc2ccc(OCc3cccc(F)c3)c(Cl)c2)n1 | 2.07
57 | CC1=C(C(=O)Nc2ccc3[nH]ncc3c2)C(c2ccc(Cl)c(Cl)c2)CC(=O)N1 (stereo unspecified) | 0.78
58 | O=C1Nc2ccc(C(=O)c3ccco3)cc2C1=Cc1cc(Cl)c(O)c(Cl)c1 | 12.7
59 | CS(=O)(=O)Nc1ccc(N/C=C2\C(=O)Nc3ccccc32)cc1 | 0.43
60 | COc1cc2ncn(-c3cc(OCc4ccccc4Cl)c(C(N)=O)s3)c2cc1OC | 0.35
61 | Fc1cccc(COc2ccc(Nc3ncnc4sc(-c5cccs5)cc34)cc2Cl)c1 | 1.46
62 | [O-][S+]1CCN(Cc2ccc(-c3ccc4ncnc(Nc5ccc(OCc6ccccc6)c(F)c5)c4c3)o2)CC1 | 0.01
63 | Cc1ccc(C(=O)NC2CCCCC2)cc1-c1ccc(C(=O)NCC2CC2)cc1 | 0.78
64 | Cc1nn(C)c2cc(N(C)c3ccnc(Nc4cccc(S(N)(=O)=O)c4)n3)ccc12 | -0.24
65 | CCN1CCC(CC(=O)Nc2n[nH]c3nc(-c4cccs4)c(Br)cc23)CC1 | 0.48
66 | COc1ccc(-c2nn3ncccc3c2-c2ccnc(Nc3ccc(Cl)c(C(F)(F)F)c3)n2)cc1 | -0.77
